Hits are enriched below; roughly 3.2% of the tested compounds scored in any of these assays.
Pol III holo inh: qHTS Assay for Inhibitors of DNA Polymerase III Holoenzyme System; Potency, µM (top dose mostly 57.1 µM), for inactives: top-dose activity change, negative = inhibition; reconstituted DNA polymerase III holoenzyme replication, biochemical; 0.25% of 71,000 active; AID 603, 2007; note: potency is the fitted concentration of half-maximal effect; % is set by controls: 0 for no effect and ±100 for the full control effect
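Reconstituted *E. coli* holoenzyme (0.35 nM Pol III, 1 nM beta, 154 nM SSB, 2 nM primase) was preincubated with compound for 15 min at RT. Synthesis on 1.4 nM ssM13Gori ran 35 min, then was stopped with PicoGreen/EDTA and read as dsDNA fluorescence.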
GFP derepression: qHTS Assay for Epigenetic Modulators; mouse C127i GFP locus derepression, cytometry, 30 h; Potency, µM (titrated, usually from 46.1 µM), without a hit: at the highest dose GFP derepression (activation); 0.09% of 68,000 active; note: % of control where 0% means no effect
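Derepression screen: silenced CMV-GFP reporter in murine C127i cells, 30 h compound incubation at 37 C, washed cells imaged by laser-scanning cytometer to enumerate GFP-expressing objects of 20 to 120 um.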
ALOX15 inhib: qHTS Assay for Inhibitors of 15-hLO (15-human lipoxygenase); AID 887, 2007; Polyunsaturated fatty acid lipoxygenase ALOX15 (Homo sapiens), P16050; Potency, µM (highest dose often 57.1 µM), for the others: at the top dose activity change, negative = inhibition, usual class: inhibitors; purified 15hLO-1, xylenol orange hydroperoxide absorbance; 1.4% of 74,000 active; note: potency is the fitted concentration of half-maximal effect; % is set by controls: 0 for no effect and ±100 for the full control effect; nearly all actives have a fitted effect of over 55% in size
Target sequence (P16050 whole entry, looked up): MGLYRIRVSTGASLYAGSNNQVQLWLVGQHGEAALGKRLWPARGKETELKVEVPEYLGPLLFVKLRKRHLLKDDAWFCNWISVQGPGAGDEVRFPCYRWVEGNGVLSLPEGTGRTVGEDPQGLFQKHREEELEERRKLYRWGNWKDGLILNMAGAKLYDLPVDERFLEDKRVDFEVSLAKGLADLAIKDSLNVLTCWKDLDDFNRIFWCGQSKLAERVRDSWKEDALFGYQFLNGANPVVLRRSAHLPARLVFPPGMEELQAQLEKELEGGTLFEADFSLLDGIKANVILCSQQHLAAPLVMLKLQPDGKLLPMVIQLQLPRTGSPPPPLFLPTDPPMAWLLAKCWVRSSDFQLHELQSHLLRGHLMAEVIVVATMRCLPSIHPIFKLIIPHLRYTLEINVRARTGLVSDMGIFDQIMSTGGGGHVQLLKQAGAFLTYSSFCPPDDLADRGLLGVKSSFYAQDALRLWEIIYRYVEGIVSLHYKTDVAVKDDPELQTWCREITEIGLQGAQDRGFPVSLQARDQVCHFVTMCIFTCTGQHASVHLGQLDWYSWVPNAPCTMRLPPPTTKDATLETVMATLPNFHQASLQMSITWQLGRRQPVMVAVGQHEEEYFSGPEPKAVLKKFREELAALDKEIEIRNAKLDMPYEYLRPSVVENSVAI
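Purified human 15hLO-1 (40 nM final) in 25 mM Hepes pH 7.5, 0.01% Triton X-100 was preincubated with compound 15 min at room temperature, then reacted 6 min with 50 uM arachidonic acid; hydroperoxide detected by Fe-XO, 573/405 nm absorbance ratio.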
HBB splicing: qHTS Assay for Modulators of Hemoglobin Beta Chain Splicing | HBB splicing reporter cell assay, activation; EGFP reporter with mutant IVS2-654 intron; response scale: normalised to 500 nM splice-correcting PNA | Potency, µM (titrated, usually from 46.1 µM), without a hit: at the top dose activation, actives largely listed as activators | 0.06% of 65,000 active | AID 925, 2007; note: potency is the fitted concentration of half-maximal effect; 0% is about no effect
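HeLa cells stably expressing EGFP interrupted by mutant beta-globin intron 2 (IVS2-654), 500/well in 2% FCS. Treated with compound for 2 days at 37C. Splicing correction scored as total well GFP intensity (488 nm excitation, 500-520 nm emission); 500 nM antisense PNA served as control.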
Ub-GFP proteasome: Ubiquitin-GFP Assay | Ubiquitin-GFP reporter cells, proteasome inhibition, GFP fluorescence; response scale: untreated = 0%, 10 µM MG-132 = 100% | Potency, µM (series often up to 45.9 µM), for inactives: at the highest dose activation (GFP accumulation), actives largely listed as activators | 67,000 tested, under 10 active | AID 526, 2006; active = well fitted activation curve with a large enough effect, not every such curve was filed as active; inconclusive = small, poorly fitted or top-dose-only effect, or another doubt; inactive = no such curve, though single readings can be large or run the other way; note: potency is the fitted concentration of half-maximal effect
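U2OS cells stably expressing ubiquitin(G76V)-GFP, seeded overnight in 0.5% FBS medium, were exposed to compounds (qHTS, 46 uM to 2.9 nM) for 4 hr at 37 °C. GFP-positive cells were counted by laser cytometry (488 ex/515 em), normalized between basal and 10 uM MG-132.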
Tau fil binding: qHTS Assay for Tau Filament Binding; recombinant tau filaments, thioflavin S fluorescence, 15 h; filaments grown with octadecylsulfate alongside compound; Potency, µM (top dose mostly 57.1 µM), for inactives: at the top dose activity change, negative = inhibition; 2% of 71,000 active; Microtubule-associated protein tau (Homo sapiens), P10636; AID 596, 2007;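 note: potency is the fitted concentration of half-maximal effect; % is set by controls: 0 for no effect and ±100 for the full control effect; actives lower thioflavin S fluorescence by blocking filaments or displacing dye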
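ThS-based fibril read: tau 1 uM final, inducer ODS 30 uM final, 37 C for 15 h, ex 450/em 510 nm.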
Starred values were filed as active, the others as inactive; ? = inconclusive; / = no result shown; ! = not active in a repeat; [ ] = another dose, or the depositor's remark. Unless noted, calls come from the whole dose curve; as a rule, active = well fitted curve in the direction sought with a large enough effect; inconclusive = small, poorly fitted or top-dose-only effect, or another doubt; inactive = no such curve, though single readings can be large; an effect the other way counts as inactive or inconclusive.

SMILES | Pol III holo inh | GFP derepression | ALOX15 inhib | HBB splicing | Ub-GFP proteasome | Tau fil binding
CCC(c1nnnn1CC1CCCO1)N(CCN1CCOCC1)Cc1cc2cc(C)ccc2[nH]c1=O (stereo unspecified) | -4% | 1% | 3.2µM* | 0%[57.5 µM] | -2% | 29%
CN1CCc2nc(N)nc(-c3nc(N)nc4c3CN(C)CC4)c2C1 | -4%[11.4 µM] | 2%[9.22 µM] | -13%[11.4 µM] | 1%[9.22 µM] | -4%[9.17 µM] | 2%[11.4 µM]
CCCNC(=O)OC[C@@H]1O[C@H](CCO/N=C(\C)CCN2CCc3nc(CC)c(CC)cc3C2)C=C[C@@H]1Oc1ccc(OC)cc1 | / | / | 7%[11.4 µM] | -1%[9.22 µM] | / | /
COc1cc([C@@H]2Oc3cc([C@H]4Oc5cc(O)cc(O)c5C(=O)[C@H]4O)ccc3O[C@H]2CO)ccc1O | -6% | 5%[9.22 µM] | 2µM* | / | 1% | ?
COc1cc(CNc2ccc3[nH]c(=O)[nH]c3c2)cc(Cl)c1OCC(=O)NC(C)(C)C | -8% | -3% | ? | -1% | -1% | 10µM*
Fc1ccc(OCc2nc(-c3ccc(Br)o3)no2)c(F)c1 | -12% | / | 7.9µM* | -1% | 16% | -13%
O=C(O)[C@@H]1[C@@H]2C[C@H]([C@@H](Br)[C@H]2N2C(=O)CCC2=O)[C@@H]1C(=O)O | -4%[11.4 µM] | -1%[9.22 µM] | 17%[11.4 µM] | 6%[9.22 µM] | -5%[9.17 µM] | -3%[11.4 µM]
Oc1ccc(N=Cc2ccc(-c3cccs3)s2)cc1 | -3%[11.4 µM] | -2% | 4µM* | 1%[0.0738 µM] | 14%[9.17 µM] | ?
CCSC1=N/C(=C\c2ccc(C(=O)O)cc2)C(=O)S1 | -1% | 0% | 4% | 3% | -4% | 13%
CCOc1ccc(C2C(C#N)=C(N)SC(N)=C2C#N)cc1OCC | 17% | -2% | ? | / | -4% | 23%
Nc1cccc(NC(=O)c2cccs2)c1 | -3% | 3% | 6% | -1% | 3% | -22%
O=C1C2C3C=CC(C3)C2C(=O)N1c1ncn[nH]1 (stereo unspecified) | 13µM* | 2% | 8% | 4%[0.369 µM] | 3% | -11%
Cc1c(N=CC=Nc2c(C)n(C)n(-c3ccccc3)c2=O)c(=O)n(-c2ccccc2)n1C | -1%[11.4 µM] | -2% | 3%[11.4 µM] | 1%[0.0738 µM] | 8%[9.17 µM] | -4%[11.4 µM]
O=C(O)c1ccccc1C(=O)Nc1cc2c(cc1Br)-c1ccccc1C2=O | -7%[11.4 µM] | 3%[9.22 µM] | 6%[11.4 µM] | 1%[9.22 µM] | -3%[9.17 µM] | -2%[11.4 µM]
CN(CC(=O)O)CC(=O)O | -8%[11.4 µM] | 6%[9.22 µM] | 24%[11.4 µM] | 1%[9.22 µM] | -5%[9.17 µM] | 5%[11.4 µM]
CCOC(=O)c1sc(NC(=O)CSc2nnc(-c3ccco3)n2CC)c(C(=O)OCC)c1C | -12% | 5% | 6.3µM* | 0% | 1% | 94%
C=CCNC(=O)C(C#N)c1nc2ccccc2nc1N1CCN(Cc2ccccc2)CC1 (stereo unspecified) | -1% | 23% | -8% | 4% | 9% | 73%
Cc1cc2c(ccc3[nH]onc32)n1 | -1% | -2% | 20µM* | -3%[57.5 µM] | -3% | 69%
Cc1csc(NC(=O)c2cccc(S(=O)(=O)N3CCCCC3)c2)n1 | 13% | -1% | -9% | 0%[57.5 µM] | 1% | 8%
CCOc1ccc(-n2c(-c3ccco3)n[nH]c2=S)cc1 | -2% | 6% | 32µM* | 0%[0.369 µM] | / | -2%
N#CC1=C(N)C(C#N)(C#N)C(c2ccc[nH]2)C2CCCC=C12 (stereo unspecified) | -7% | 0% | -27% | / | -4% | 149%
OC12CCCCC1C(c1ccc3c(c1)OCO3)N(Cc1cccc(F)c1)CC2 (stereo unspecified) | -6% | 6% | 1% | 8%[0.369 µM] | -5% | 16µM*
Cc1ccc(CSC2=Nc3ccccc3C3=NC(CCC(=O)NCc4ccco4)C(=O)N23)cc1 (stereo unspecified) | -2% | -2% | ? | -2% | -1% | -12%
CC(C)(C)c1ccccc1OCCCCCNCCO | -3% | -2% | -15% | 0%[9.22 µM] | -11% | 10µM*
CC(=O)N1CCN(c2ccc(NCc3ccc(C)s3)cc2)CC1 | 2% | / | 10µM* | -1% | 9% | ?
SMILES | Pol III holo inh | GFP derepression | ALOX15 inhib | HBB splicing | Ub-GFP proteasome | Tau fil binding
Cc1ccc2c(C)nc(Nc3nc(CSc4nnnn4-c4ccccc4)cc(=O)[nH]3)nc2c1 | 13µM* | 4% | -2% | 0%[57.5 µM] | -3% | 35%
COc1cc(/C=C(\C#N)C(=O)c2ccc(O)c(O)c2)cc(I)c1O | -15% | -1% | 1µM* | 3% | 2% | -4%
C[C@@H](NC(=O)/C(C#N)=C/c1ccc(O)c(O)c1)c1ccccc1 | -4% | 1% | ? | / | -4% | -42%
CCOc1ccc2c(c1)C(C)=CC(C)(C)N2 | 3% | 7%[20.6 µM] | 25µM* | 1% | -6%[20.5 µM] | -7%
c1ccc(-c2ccc(N3CCCC4(CCNCC4)C3)cc2)cc1 | -5% | 0%[9.22 µM] | -17% | -1% | -12% | 3.2µM*
CC(=O)[C@H]([C@@H](c1ccccc1)N1CCOCC1)N1CCOCC1 | -9%[11.4 µM] | -3%[9.22 µM] | 0%[11.4 µM] | 0%[9.22 µM] | 5%[9.17 µM] | -3%[11.4 µM]
O=C(CSc1nc2ccccc2s1)c1sc2sc3ccccc3[n+]2c1O | -27%[11.4 µM] | -3%[9.22 µM] | -8%[11.4 µM] | ? | -5%[9.17 µM] | -5%[11.4 µM]
CCCCCCCCCCCCCCCCCC(=O)O[C@H](CC(=O)O)C[N+](C)(C)C | -4% | -1% | 13% | 3% | -2% | 22%
COc1ccc(C(=O)N2c3cc4c(cc3C(C)=CC2(C)C)OCO4)cc1 | -2% | -3% | -24% | -1% | 1% | 16µM*

Compound activity: PubChem BioAssay, National Center for Advancing Translational Sciences (NCATS)
